Results from PubChem BioAssay AID686979 (National Center for Advancing Translational Sciences (NCATS), 2013).
Where “and” joins values, the source holds several entries; their conditions need not be identical. Equal values may be shown once. The campaign covered roughly 420,000 compounds. About 50,000 (12%) were called active. Not shown: some 26% with an inconclusive outcome. Calls come from the whole dose curve; as a rule, active = well fitted inhibition curve with a large enough effect; inconclusive = small, poorly fitted or top-dose-only effect; inactive = flat fitted curve, though single readings scatter. For the sample, actives were picked, then their nearest neighbours and some compounds at random.

assay: qHTS for Inhibitors of human tyrosyl-DNA phosphodiesterase 1 (TDP1): qHTS in cells in presence of CPT; conditions: chicken DT40 Tdp1-/-;hTDP1 cells + 20 nM CPT, ATP luminescence, 48 h; series mostly up to 46.2 µM; activity change, negative = growth inhibition: at the top concentration; note: nearly all actives have a fitted effect of over 55% in size
How it was run: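 Chicken DT40 Tdp1-/- cells stably complemented with human TDP1 were seeded at 400 cells/well in medium containing 20 nM camptothecin, exposed to pin-transferred compounds, and grown at 37 °C for at least 48 hr. Viability was read as ATP luminescence.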
% is set by controls: 0 for no effect and ±100 for the full control effect; potency is the fitted concentration of half-maximal effect.

| SMILES | activity change, negative = growth inhibition | Potency |
| --- | --- | --- |
| Cc1ccc(N/C(N)=N/c2nc(C(F)(F)F)cc(C(F)(F)F)n2)cc1 | -9.78% (inactive) |  |
| N#C/C(=C\c1ccccc1)c1n[nH]c(Cn2cncn2)n1 | -9.22% (inactive) |  |
| Nc1nonc1-n1nnc(C(=O)N/N=C/c2ccc(Cl)cc2)c1-c1ccc2c(c1)OCO2 | -20.4% (inactive) |  |
| O=C1Cc2cc(S(=O)(=O)Nc3ccc(OC(F)(F)F)cc3)cc3c2N1CCC3 |  | 9.2 µM (active) |
| O=C(Nc1cccc2ccccc12)N1CCN(Cc2ccc3c(c2)OCO3)CC1 | -19.1% (inactive) |  |
| CCOC(=O)C1CCCN(S(=O)(=O)c2ccc(-n3cnnn3)c(C)c2)C1 (stereo not drawn) | -25.7% (inactive) |  |
| COc1cccc(CN(C)CC2CCCN(CCc3ccc(Cl)cc3)C2)c1OC (stereo not drawn) |  | 16.4 µM (active) |
| Cc1ccc(-c2cn3c(n2)sc2cc(C(=O)NCc4cccs4)ccc23)c(C)c1 |  | 23.1 µM (active) |
| COc1ccc(/C=C2\SC(=S)N(CCC(=O)N3CCOCC3)C2=O)cc1OC | -2.91% (inactive) |  |
| CCCCn1c(N)c(N2CCOCC2)c(=O)n(CC(=O)NCCc2ccccc2)c1=O | 16.5% (inactive) |  |
| O=C(c1ccccc1)c1ccc2nc(N3CCCCC3)c3nncn3c2c1 |  | 23.1 µM (active) |
| CC1(C(=O)NNC(=S)NCC2CCCO2)CC1(Cl)Cl (stereo not drawn) |  | 18.4 µM (active) |
| COc1ccc(S(=O)(=O)NCCCCOc2ccc(Cl)cc2)cc1 |  | 10.3 µM (active) |
| COc1cc2c(=O)c(S(=O)(=O)c3ccc(C(C)C)cc3)cn(Cc3ccccc3C)c2cc1OC |  | 6.51 µM (active) |
| Cc1cc(C)cc(NC(=O)C2CCN(c3nc(C)cc(C)n3)CC2)c1 | -9.07% (inactive) |  |
| COc1ccccc1N1CCN(C(=O)c2cc(=O)c3cc(C)cc(C)c3o2)CC1 |  | 0.0052 µM (active) |
| COC(=O)C(C)NC(=O)COc1ccc2ccccc2c1 (stereo not drawn) | -9.85% (inactive) |  |
| Cc1ccc(S(=O)(=O)N2CCc3cc(C(=O)Nc4ccc(Cl)cc4C)ccc32)cc1 | -7.99% (inactive) |  |
| Cc1cc2oc(=O)cc(CN3CCN(S(=O)(=O)c4cccs4)CC3)c2cc1C(C)C |  | 23.1 µM (active) |
| C/C(CC(=O)NC(C)(C)C)=N\NC(=O)c1ccco1 | 5.55% (inactive) |  |
| CCN(CCCNC(=O)CSc1cc(=O)n(C)c2cc(Cl)ccc12)Cc1ccccc1 | -4.12% (inactive) |  |
| C=CCc1ccccc1OCC(=O)N/N=C/c1ccccc1OCC | -13.5% (inactive) |  |
| O=C(COC(=O)c1ccccc1Br)Nc1nnc(-c2ccccc2)o1 | -6.82% (inactive) |  |
| Fc1ccc(COc2ccc(-c3nnco3)cc2)cc1 | -5.2% (inactive) |  |
| C=CCN1C(=NC(=O)COc2ccccc2)SC2CS(=O)(=O)CC21 (stereo not drawn) | -2.8% (inactive) |  |

| SMILES | activity change, negative = growth inhibition | Potency |
| --- | --- | --- |
| NS(=O)(=O)c1ccc2nc(NC(=O)CS(=O)(=O)c3ccc(F)cc3)sc2c1 | 12.2% (inactive) |  |
| CCCCOc1ccc(C(=O)NCC(=O)OCC(=O)N2CCN(S(=O)(=O)c3ccc(C)cc3C)CC2)cc1 | 3.37% (inactive) |  |
| COc1ccc(N(C(=O)c2cccnc2)S(=O)(=O)c2ccc(OC)c(OC)c2)cc1 | -24.6% (inactive) |  |
| Cn1c(=O)c2c(SCC(=O)N3CCc4ccccc43)nc(-c3ccc(Cl)cc3)nc2n(C)c1=O | -2.75% (inactive) |  |
| CCn1c(CNC(=O)c2cc(OC)c(OC)c(OC)c2)cc2cc(C)ccc21 |  | 20.6 µM (active) |
| CC1(C)Cc2c(sc3nc4n(c(=N)c23)CCCCC4)CO1 | -7.87% (inactive) |  |
| O=C(Nc1nnc(-c2ccccc2)o1)c1cccc(S(=O)(=O)N2CCOCC2)c1 |  | 13 µM (active) |
| CN(c1ccccn1)c1ncnc2[nH]ncc12 | -1.97% (inactive) |  |
| COc1cccc(NC(=O)CN(C)CC(=O)c2c(N)n(Cc3ccccc3)c(=O)n(C)c2=O)c1 | -2.74% (inactive) |  |
| CCCCn1c(N)c(N(CCOC)C(=O)c2sc3ccccc3c2Cl)c(=O)[nH]c1=O | 4.55% (inactive) |  |
| COc1ccc(NC(=O)CCC(=O)Nc2nnc(C3CCCCC3)s2)cc1 | -3.36% (inactive) |  |
| COc1ccc(NC(=O)c2cc(-c3cc(OC)c(OC)c(OC)c3)nc3ccccc23)c(OC)c1 |  | 13 µM (active) |
| Cc1nc(C(F)(F)F)ccc1C(=O)N1CCC1(C)C(=O)NS(=O)(=O)c1ccc(F)cc1F (stereo not drawn) | -11.8% (inactive) |  |
| COCCN1CCN(C(=O)c2cc(COc3ccc(F)cc3Cl)on2)CC1 | -26.5% (inactive) |  |
| COc1ccc(NC(=O)C2COc3ccccc3O2)cc1 (stereo not drawn) | -1.97% (inactive) |  |
| Cc1cc(C)nc(S/C=C/C(=O)c2ccccc2)n1 |  | 2.06 µM (active) |
| O=S(=O)(c1cnccc1N1CCN(/N=C/c2ccc(Br)cc2)CC1)N1CCCCC1 |  | 18.4 µM (active) |
| CCN(CC(=O)NC1CCS(=O)(=O)C1)c1nc(-c2cccnc2)nc2ccccc12 (stereo not drawn) | 4.18% (inactive) |  |
| Cc1cccc(NC(=O)CSc2nc3c(c(=O)[nH]2)CCCC3)c1C | -21.3% (inactive) |  |
| COC(=O)C1CCN(C(=O)COC(=O)c2cc(S(=O)(=O)N3CCOCC3)ccc2C)CC1 | 2.81% (inactive) |  |
| COc1ccc(CN(C)C(=O)Cc2ccsc2)c(OC)c1OC | 4.57% (inactive) |  |
| O=C(N=C1SC2CS(=O)(=O)CC2N1c1ccccc1)c1ccccc1 (stereo not drawn) | 11.5% (inactive) |  |
| OCCN1CCN(c2ncnc3c2ncn3[C@H]2CN(Cc3ccco3)C[C@@H](CO)O2)CC1 | -19.2% (inactive) |  |
| Cc1ccc(S(=O)(=O)Nc2nc(C)cc(N/N=C/c3ccc(O)cc3)n2)cc1 | -0.757% (inactive) |  |
| COC(=O)CN1C(=O)[C@H]2[C@@H](/C=C/c3ccccc3)N3C(=O)CN(Cc4ccccc4)C(=O)[C@@]3(Cc3ccccc3)[C@H]2C1=O | -9.59% (inactive) |  |

| SMILES | activity change, negative = growth inhibition | Potency |
| --- | --- | --- |
| Cc1cc(C)c2c(Cn3ccnc3)cc(=O)oc2c1 | 13.7% (inactive) |  |
| COc1ccc(C(=O)CSc2nccc(=O)[nH]2)cc1 | -10.5% (inactive) |  |
| NNc1nc2c(Cl)cccc2s1 | -14% (inactive) |  |
| CC1(C)Cc2ccccc2-c2[nH]c(=S)[nH]c(=O)c21 | 9.69% (inactive) |  |
| CC/C(=N\NC(=O)c1c(C)nc2ccccn12)c1ccc(Cl)cc1 | -18.7% (inactive) |  |
| COc1ccc(Cl)cc1NC(=O)c1oc(C)nc1C | -6.17% (inactive) |  |
| O=C1/C(=C/c2ccc(F)cc2)SC(=S)N1CCCC(=O)N1CCCCC1CCO (stereo not drawn) |  | 16.4 µM (active) |
| N#C/C(=C\c1cccnc1)C(=O)Nc1ccc(SC(F)F)cc1 | -28.9% (inactive) |  |
| COc1ccc(C(=O)NC2CC(C)(C)NC(C)(C)C2)cc1OC | 1.23% (inactive) |  |
| CC(OC(=O)CCc1nc(=O)c2ccccc2n1C)C(=O)NCc1ccc2c(c1)OCO2 (stereo not drawn) | 5.95% (inactive) |  |
| CCOc1ccc2[nH]c(=O)c(CN(CCCO)C(C)=O)cc2c1 | 7.64% (inactive) |  |
| CN(CC(=O)Nc1ccc(S(=O)(=O)N2CCCC2)cc1)Cc1ccc(Cl)c(Cl)c1 | -74.4% (inactive) |  |
| CCC(=O)Nc1nc(OC)cc(OC)n1 | -1.67% (inactive) |  |
| CCc1ccc(CNC(=O)C2CCN(c3nnc(C)c4c(C)n(-c5ccc(C)cc5)nc34)CC2)cc1 |  | 5.17 µM (active) and 16.4 µM (active) |
| CC1CCCCN1Cc1c(O)ccc2c(=O)c(-c3cccc(Cl)c3)c(C(F)(F)F)oc12 (stereo not drawn) | -14.3% (inactive) |  |
| NC(=O)c1cc2ccccc2o/c1=N/NC(=O)c1cccc(F)c1 | -23.1% (inactive) |  |
| CC(C)(O)C#Cc1ccc(CNC[C@H]2O[C@@H](n3cnc4c(=O)[nH]c(N)nc43)[C@H](O)[C@@H]2O)s1 | 12.5% (inactive) |  |
| CCOC(OCC)c1ccc(/C=C\c2nccc(N)n2)cc1 | -14.8% (inactive) |  |
| COC(=O)c1ccc(/C=N/NC(=O)C(=O)N2CCCCCC2)cc1 | -8.03% (inactive) |  |
| Cc1ccc(S(=O)(=O)NCC(=O)N2CCOCCOCCOCCOCC2)cc1 | 2.53% (inactive) |  |
| COc1ccc(N2CCN(S(=O)(=O)c3ccc4c(c3)N(C(C)=O)CCO4)CC2)cc1 | -25.4% (inactive) |  |
| CCOC(=O)c1cc(S(=O)(=O)NCCc2ccc(OC)c(OC)c2)cn1C | 0.651% (inactive) |  |
| CCCc1c(C(=O)N/N=C(\C)CCc2ccc(OC)cc2)nnn1-c1nonc1N | -9% (inactive) |  |
